Assay outcomes from PubChem BioAssay.
This is a sample that favours compounds with a hit; in the whole collection about 2% have one here.
Rango-impB inh – inhibitors of Rango-importin beta complex formation; Q14974; Rango CFP/YFP FRET sensor + importin beta, 45 min; Potency, µM (titrated, usually from 92.2 µM), without a hit: at the top dose inhibition of complex formation; actives 0.031% (n = 340,000); AID 540263; calls by dose curve;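 note: 0% = DMSO wells and 100% = buffer wells lacking importin beta; nearly all actives have a fitted effect of over 15% in size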
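FRET biosensor Rango (snurportin 1 IBB between N-terminal EYFP and C-terminal Cerulean), 50 nM in PBS/1 mM DTT/0.02% Tween-20/0.1% BSA, preincubated 5 min RT with compound; 0.125 microM importin beta added, 45 min RT, CFP/YFP FRET ratio read.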
TDP-43 yeast inh – rescues yeast growth from TDP-43 toxicity. AID 652104. actives 1.8% (n = 410,000). TDP-43 expressing yeast growth rescue, BacTiter-Glo, 24 h. Potency, µM (series often up to 46.1 µM), for inactives: at the top dose growth rescue (activation), hits mostly activators; note: % of control where 0% means no effect; nearly all actives have a fitted effect of over 50% in size
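Galactose-induced TDP-43 yeast, OD600=0.02, compound pinned; 24 hr, 30 deg C; BacTiter-Glo luminescence for growth. Inhibitors of TDP-43 toxicity read as activators.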
Rango dissoc inh – inhibition of RanGTP-driven Rango-importin beta dissociation; O95149+P62826; Biochemical FRET Rango-importin beta, RanGTP-induced dissociation; Potency, µM (highest dose often 46.1 µM), inactives show at the top dose activity change, negative = inhibition; actives 0.071% (n = 340,000); AID 540253; calls by dose curve; note: % of control where 0% means no effect; nearly all actives have a fitted effect of over 45% in size
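Rango FRET biosensor (snurportin-1 IBB flanked by N-terminal EYFP and C-terminal CFP10) at 0.1 uM, with 0.25 uM importin beta in PBS, 1mM DTT, 0.02% Tween-20, 0.1% BSA. 0.6 uM Ran, 2mM GTP and 0.2 uM RCC1 were then added for 45 min at room temperature. Inhibition read as loss of FRET rise.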
Abeta yeast res – A-beta toxicity reversal in yeast. yeast expressing A-beta42, growth rescue, OD600, 48 h; response scale: 0% DMSO, 100% iron-clioquinol control. actives 0.063% (n = 410,000). Potency, µM (highest dose often 46.1 µM), usual class: activators. AID 1347071; note: nearly all actives have a fitted effect of over 55% in size
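Yeast A-beta toxicity model in growth medium with pinned compounds, 48 h at 30 C; growth read as absorbance at 600 nm. Normalized to FeCl3/clioquinol equimolar mix (positive) and DMSO (negative).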
S-ASM inh – inhibitors of human secretory acid sphingomyelinase. P17405. placental ASM, HMU-PC fluorogenic substrate, 60 min. Potency, µM (series often up to 57.5 µM), for inactives: at the top dose activity change, negative = inhibition, most hits filed as inhibitors. actives 0.006% (n = 340,000). AID 504937
Target sequence (P17405 47-631 limits assumed): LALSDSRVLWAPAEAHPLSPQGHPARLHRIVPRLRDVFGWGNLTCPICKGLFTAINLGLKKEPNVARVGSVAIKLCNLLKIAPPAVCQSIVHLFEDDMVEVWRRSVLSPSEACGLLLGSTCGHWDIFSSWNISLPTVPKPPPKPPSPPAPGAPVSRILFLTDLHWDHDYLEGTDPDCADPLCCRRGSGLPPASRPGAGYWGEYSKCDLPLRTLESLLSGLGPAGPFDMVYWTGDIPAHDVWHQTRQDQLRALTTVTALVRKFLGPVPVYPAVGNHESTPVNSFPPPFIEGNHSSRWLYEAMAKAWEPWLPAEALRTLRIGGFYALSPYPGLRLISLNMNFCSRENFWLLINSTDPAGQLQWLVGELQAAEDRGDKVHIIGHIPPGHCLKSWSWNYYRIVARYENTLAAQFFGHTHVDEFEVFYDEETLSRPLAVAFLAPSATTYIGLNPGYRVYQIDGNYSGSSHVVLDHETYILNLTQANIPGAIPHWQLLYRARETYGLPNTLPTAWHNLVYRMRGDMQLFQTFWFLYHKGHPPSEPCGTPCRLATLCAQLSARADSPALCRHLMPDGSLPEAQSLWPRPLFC
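Steps: dispense placental human ASM, pin compound, wait 10 min at room temperature, add HMU-PC0 substrate at 9 uM final, incubate 60 min at 37 °C, add stop solution raising pH to 10, read fluorescence.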
aSyn yeast inh – rescues yeast growth from alpha-synuclein toxicity | Yeast expressing alpha-synuclein, growth rescue, BacTiter-Glo, 24 h | Potency, µM (highest dose often 46.1 µM), without a hit: top-dose growth rescue (activation), actives largely listed as activators | actives 0.14% (n = 370,000) | AID 652106; note: % of control where 0% means no effect; nearly all actives have a fitted effect of over 65% in size
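Rescue of yeast growth: cells expressing toxic alpha-synuclein, induced in galactose at OD600 0.02, incubated with compound 24 h at 30 C. ATP luminescence quantified growth; inhibitors of toxicity appear as activators.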
* marks the source's active call; other numbers are inactive results; i = inactive; ? = inconclusive; nt = no result given. Unless noted, calls come from the whole dose curve; as a rule, active = well fitted curve in the direction sought with a large enough effect; inconclusive = small, poorly fitted or top-dose-only effect, or another doubt; inactive = no such curve, though single readings can be large; an effect the other way counts as inactive or inconclusive. Potency is the fitted concentration of half-maximal effect.

SMILES	Rango-impB inh	TDP-43 yeast inh	Rango dissoc inh	Abeta yeast res	S-ASM inh	aSyn yeast inh
O=C(Oc1ccc2c3c(c(=O)oc2c1)CCCC3)c1cccs1	-7%	8%	?	i	469%	5%
CC(Oc1ccccc1)C(=O)Nc1ccc(OCc2cc(=O)n3ccsc3n2)cc1 (stereo not given)	nt	16µM*	nt	i	nt	nt
c1ccc(-c2nc(SCC3CCCCO3)n[nH]2)cc1 (stereo not given)	nt	nt	nt	nt	nt	1%
O=C1c2ccccc2-n2c1nc1ccccc1c2=O	3%	-14%	1%	i	-7%	-8%
CC1(C)CC(=O)C(Sc2ccc(Br)cc2)=C(O)C1	-3%	13µM*	1%	i	-1%	25%
CSc1ccccc1C(=O)NC1CCCN(c2ccc(C(F)(F)F)cn2)C1 (stereo not given)	4%	?	-17%	22µM*	-5%	-1%
CC(C)(C)NC(=O)C12CC3CC(CC(Cl)(C3)C1)C2	0%	2%	?	i	6%	-14%
CN(C(=O)c1ccc(Oc2ccc([N+](=O)[O-])cc2)cc1)C1CCCCC1	-1%	20µM*	7%	i	-1%	-13%
COc1ccc(NC(=O)CN2C(=O)CSc3ccc(S(=O)(=O)N(C)C)cc32)cc1OC	nt	-6%	nt	i	nt	nt
O=C(Cn1cc(SCc2cccc(Cl)c2)c2ccccc21)N1CCOCC1	0%	35µM*	-10%	?	-3%	?
CCCCCc1ccc(C2=NNC(=O)CC2)cc1	2%	13µM*	0%	i	-28%	14%
CCN(CC(=O)NC(C)(C)C)C(=O)COc1c(Cl)cc(Cl)c2ccc(C)nc12	?	28µM*	2%	?	0%	10%
c1ccc(-c2nnc(SCc3ccncc3)o2)cc1	nt	-1%	nt	i	nt	-2%
COc1ccc(NC(=O)CSc2c3c(nc4ccc(Cl)cc24)CCCC3)cc1Cl	nt	11µM*	nt	i	nt	nt
CCCCc1ccc(CC(=O)NO)cc1	nt	nt	nt	nt	nt	16µM*
N/C(=N\OC(=O)C1CCCCC1)c1cccc(Br)c1	0%	-45%	0%	i	2%	-36%
CCC(C)c1ccc(C(C)NC(=S)NC2CCCCC2)cc1 (stereo not given)	1%	23%	6%	i	-3%	-4%
CCCN(c1c(C)n(C)n(-c2ccccc2)c1=O)S(=O)(=O)c1ccc(C)cc1	nt	0%	nt	i	nt	nt
O=C(C[n+]1cccc(Br)c1)c1ccc(-c2ccccc2)cc1	3%	1.6µM*	-7%	i	-8%	-5%
COc1ccc(NC(=O)c2cccc3c(-c4cccnc4)coc23)cc1	nt	10µM*	nt	i	nt	12%
CN(Cc1ccc(Cl)s1)C(=O)CCl	1%	10µM*	11%	i	5%	-20%
CCCCNC(=O)CSc1c2c(nc3ccc(Cl)cc13)CCCC2	nt	?	nt	i	nt	nt
COc1ccccc1NC(=O)c1cc2ccccc2o/c1=N\O	5%	18µM*	6%	i	-5%	-14%
Cc1ccc(-n2[nH]c(C)c(/C=N/c3ccccn3)c2=O)cc1	3%	-34%	-8%	i	-3%	-39%
COc1cccc(NC(=O)Cn2c(=O)n(Cc3ccccc3)c(=O)c3c2c2cc(C)ccc2n3C)c1	nt	12%	nt	i	nt	nt
SMILES	Rango-impB inh	TDP-43 yeast inh	Rango dissoc inh	Abeta yeast res	S-ASM inh	aSyn yeast inh
COc1ccccc1CCC(=O)Nc1cccc(S(=O)(=O)N2CCCC2)c1	1%	-1%	12%	i	1%	-2%
O=[N+]([O-])c1ccccc1-c1cc(-c2cc(Cl)ccc2O)n[nH]1	0%	13µM*	-10%	i	-6%	0%
CO/N=C/c1ccc(Sc2ccccc2N)c([N+](=O)[O-])c1	-2%	20µM*	-13%	?	-12%	7%
CCCCc1nc(NCCNC(=O)c2ccccc2)c(C#N)c2c1CSC(C)(C)C2	-4%	22µM*	-20%	i	284%	-7%
COc1ccc(-c2ccc(=O)n(Cc3cccc(Cl)c3)n2)cc1	-1%	?	0%	i	-2%	?
CCCCCCNC(=O)N1C/C=C\C(c2ccc(OC)cc2)N(Cc2ccc(F)cc2)C(=O)C1 (stereo not given)	0%	?	16%	i	-13%	7%
Cc1cc(-c2ccc(C)c(S(=O)(=O)NCc3ccc(Br)cc3)c2)on1	2%	18µM*	6%	i	-26%	14%
CNC(=O)c1ccc2nc(-c3ccco3)c(-c3ccco3)nc2c1	nt	nt	nt	nt	nt	-3%
CCOc1ccc(C2CC(=O)c3c([nH]c(C(=O)OCCOc4ccccc4)c3C)C2)cc1 (stereo not given)	nt	-2%	nt	i	nt	nt
Cc1cccc(NCN2C(=O)C3C4C=CC(C4)C3C2=O)c1 (stereo not given)	2%	11µM*	4%	i	-1%	0%
CCc1cccc(NC(=O)CCn2nc(C)cc2C)c1	nt	22%	nt	i	nt	nt
COc1cc(OC)c(NC(=O)CCc2nc(-c3cccs3)no2)cc1Cl	0%	20µM*	-12%	i	?	8%
CCCOc1ccc(CNC(=O)C(NS(=O)(=O)c2cccs2)C(C)C)cc1 (stereo not given)	nt	10%	nt	i	nt	nt
CCN(Cc1ccccc1)c1ncnc2c1cnn2-c1ccc(F)cc1	nt	25µM*	nt	i	nt	nt
Cc1nc(Br)c(Br)n1Cc1ccccc1	nt	11µM*	nt	i	nt	4%
COc1ccc(-c2ccc(CNc3ccc4[nH]c(=O)[nH]c4c3)o2)cc1Cl	nt	-22%	nt	i	nt	nt
CSc1ccc(C2c3c(oc4cc(C)cc(C)c4c3=O)C(=O)N2CCO)cc1 (stereo not given)	nt	?	nt	i	nt	nt
COc1ccccc1N1CCN(c2cc(C)nc3nc(-c4ccc(Cl)cc4)nn23)CC1	nt	?	nt	i	nt	nt
COc1ccccc1C(=O)O/N=C(\N)c1ccccc1Cl	-1%	16µM*	-3%	i	6%	-38%
O=C(Nc1nc(-c2ccccn2)cs1)c1ccc(Cl)s1	-3%	?	-2%	i	-16%	-15%
FC(F)(F)c1nnc2c(Sc3ccccn3)nc3ccccc3n12	-1%	16µM*	-2%	i	0%	-2%
